Screens deposited in PubChem BioAssay by National Center for Advancing Translational Sciences (NCATS).
Tau fluor cs = counter-screen for tau fibril formation inhibitors. tau K18 P301L Alexa594 fluorescence, heparin fibrillization. Potency, µM (highest dose often 57.7 µM), for inactives: top-dose activity change, negative = decrease. actives 0.93% (n = 280,000). AID 1463; note: potency is the fitted concentration of half-maximal effect; nearly all actives have a fitted effect of over 55% in size
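Human K18 P301L tau (15 uM unlabeled plus 0.24 uM Alexa 594-labeled, final) in 100 mM sodium acetate pH 7 was mixed with compound and 20 uM heparin and incubated 6 hr at 37 C.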
Tau FP inhib = blocks human tau fibril formation measured by polarization | actives 0.39% (n = 280,000) | P10636 | K18 P301L tau heparin fibrillization, Alexa594 FP, 6 h | Potency, µM (highest dose often 57.7 µM), without a hit: top-dose activity, negative = inhibition, usual class: inhibitors; note: potency is the fitted concentration of half-maximal effect; nearly all actives have a fitted effect of over 55% in size
Target sequence (P10636 561-689 P618L limits assumed): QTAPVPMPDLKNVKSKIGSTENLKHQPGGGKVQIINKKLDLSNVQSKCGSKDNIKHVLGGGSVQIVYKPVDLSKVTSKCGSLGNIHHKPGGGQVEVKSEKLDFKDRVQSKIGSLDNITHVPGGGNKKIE
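Human tau K18 […] P301L fragment, 15 uM unlabeled plus 0.24 uM Alexa 594-labeled tau (final), with compound and 20 uM heparin in 100 mM sodium acetate pH 7; 6 hr at 37 C, then Alexa 594 FP read.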
JMJD2E inh = blocks human JMJD2E demethylase activity; B2RXH2; JMJD2E catalytic domain, FDH-coupled NADH fluorescence (FDH is formaldehyde dehydrogenase); Potency, µM (doses to about 57.1 µM), for the others: top-dose activity change, negative = inhibition, usual class: inhibitors; actives 1.6% (n = 230,000); active = well fitted inhibition curve with a large enough effect, not every such curve was filed as active; inconclusive = small, poorly fitted or top-dose-only effect, or another doubt; inactive = no such curve, though single readings can be large or run the other way;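 note: potency is the fitted concentration of half-maximal effect; 0% = wells with enzyme and -100% = buffer wells without enzyme; nearly all actives have a fitted effect of over 50% in size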
NPSR antagonist = blocks cAMP signaling of the human neuropeptide S receptor | Q6W5P4 | CHO-NPSR cells, cAMP TR-FRET, antagonist mode | Potency, µM (titrated, usually from 38.3 µM), for the others: top-dose activity change, negative = inhibition, most hits filed as inhibitors | actives 1% (n = 220,000) | AID 1461; note: potency is the fitted concentration of half-maximal effect; nearly all actives have a fitted effect of over 50% in size
Target sequence (Q6W5P4 whole entry, looked up): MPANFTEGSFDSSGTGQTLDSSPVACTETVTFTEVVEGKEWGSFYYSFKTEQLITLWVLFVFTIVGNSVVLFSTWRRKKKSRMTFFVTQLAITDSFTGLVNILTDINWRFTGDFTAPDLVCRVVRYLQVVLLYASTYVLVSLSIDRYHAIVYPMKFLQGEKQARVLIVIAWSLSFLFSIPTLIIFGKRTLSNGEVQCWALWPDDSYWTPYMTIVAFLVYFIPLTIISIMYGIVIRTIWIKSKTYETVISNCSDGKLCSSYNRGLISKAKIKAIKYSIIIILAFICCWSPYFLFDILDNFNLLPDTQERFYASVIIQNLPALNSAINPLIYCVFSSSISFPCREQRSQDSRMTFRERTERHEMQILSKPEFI
Tau fibril ThT = blocks human tau fibril formation measured by thioflavin T; P10636; recombinant tau K18 P301L (four-repeat tau fragment), heparin-induced fibrillization, ThT fluorescence; Potency, µM (top dose mostly 57.4 µM), inactives show at the highest dose activity, negative = inhibition, most hits filed as inhibitors; actives 2.1% (n = 270,000); note: potency is the fitted concentration of half-maximal effect; nearly all actives have a fitted effect of over 55% in size
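Heparin-induced (20 uM) aggregation of recombinant human K18 P301L tau, 15 uM unlabeled with 0.24 uM labeled, pH 7 acetate buffer, 6 hr at 37 C with compound. Fibrils quantified by 30 uM ThT fluorescence after 1 hr ambient incubation.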
PNC inhibitor = inhibitors of perinucleolar compartment assembly; PC3M PTB-GFP, PNC prevalence imaging, 16 h; active compounds read low; activity change (PNC), negative = inhibition, % at 10 µM; AID 2417; actives 3.1% (n = 140,000);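 active = readout at or below -70, meaning at least 70% loss of cells showing the perinucleolar compartment, a nuclear body marking cancer cells; inconclusive = readout between -30 and a set limit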;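 note: plate controls were DMSO wells for no effect and camptothecin positive control wells for full effect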
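Read-out is percentage of cells bearing a perinucleolar compartment, from automated 20x imaging of fixed, Hoechst-stained PC3M PTB-GFP cells. Cells were seeded 4 h, then exposed 16 h to compound (23 nl of library stock) in duplicate plates.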
Active calls of the source: *; ? = inconclusive; . = no result given; [ ] = another dose, or the depositor's remark. Rows were chosen to be rich in hits. Some 5.1% of all compounds tested hit in one or more screens of this group. Unless noted, calls come from the whole dose curve; as a rule, active = well fitted curve in the direction sought with a large enough effect; inconclusive = small, poorly fitted or top-dose-only effect, or another doubt; inactive = no such curve, though single readings can be large; an effect the other way counts as inactive or inconclusive. Unless noted, % is set by controls: 0 for no effect and ±100 for the full control effect.

SMILES	Tau fluor cs	Tau FP inhib	JMJD2E inh	NPSR antagonist	Tau fibril ThT	PNC inhibitor
CCc1ccccc1NC(=O)c1cnc(N2CCCCC2)c2ccccc12	-5.9%	1.2%	.	.	-12.3%	.
COCCCN1CN(Cc2ccccc2)CNC1=S	3.8%	-1.6%	-1.7%	3.9%[46.1 µM]	3.6%	-92.0*
COc1cccc(/C=N/Nc2cc(Cl)nc(C)n2)c1O	-17.5%	1.8%	?	-28.9%	?	.
COc1cccc(Nc2nnc(SCN3C(=O)c4ccccc4C3=O)s2)c1	?	-14.3%	4.3%	5.7%	-0.3%	1.1
O=C(COc1ccccc1F)Nc1ccc(Cl)c(-c2nc3ccccc3[nH]2)c1	?	?	.	.	-14.4%	.
CN(C)c1ccc(CNC(=O)Cn2ccc3cc(S(=O)(=O)N4CCCCCC4)ccc32)cc1	?	8.7%	.	.	-0.2%	.
C/C(=N\NC(=O)COc1ccccc1-c1ccccc1)c1ccccn1	-3.0%	-2.8%	?	7.94µM*	-16.3%	.
O=C(CCCCCn1c(=S)[nH]c2ccc(N3CCOCC3)cc2c1=O)NCc1ccc2c(c1)OCO2	-24.3%	1.3%	?	-58.6%	-16.9%	.
Cc1ccc(N=Nc2c(C)[nH][nH]c2=O)c(C)c1	-23.2%	-5.7%	-2.7%	-1.7%[46.1 µM]	8.91µM*	11.5
CN(C)CCNS(=O)(=O)c1ccc(Cl)cc1	3.1%	-3.3%	3.5%	?	0.3%	-100.0*
NC(=S)n1[nH]c(-c2ccc([N+](=O)[O-])cc2)c(N=Nc2ccc(O)cc2)c1=O	?	15.1%	4.0%	?	3.16µM*	-0.3
O=C1/C(=C/c2cccnc2)SC(=S)N1c1ccccc1	-6.8%	-9.4%	4.0%	17.4%	-15.5%	26.1
Cc1ccccc1NC(=O)/C(C#N)=C\c1cc(C)n(-c2ccc(C(=O)O)cc2)c1C	-5.2%	9.7%	20µM*	-59.4%	.	.
O=[N+]([O-])c1ccc(O)c(Nc2ncnc3ccc(Br)cc23)c1	-29.6%	4.5%	-4.4%	-34.2%	15.8µM*	.
Cc1ccc(Cl)cc1NC(=O)c1oc2ccc(S(=O)(=O)N3CCC4(CC3)OCCO4)cc2c1C	-0.2%	2.0%	.	.	3.2%	.
CCOc1ccc(-c2nc(SCC(=O)NCCOC)c(-c3ccc(OC)c(OC)c3)[nH]2)cc1	?	11.5%	.	.	?	.
O=C(/C(=C\c1ccccc1)c1nc2ccccc2[nH]1)c1ccc(Cl)cc1	-23.7%	?	2.2%	10µM*	22.4µM*	?
CCn1c(SCC(=O)NCC(=O)Nc2ccc(F)cc2)nnc1-c1cccs1	3.5%	-3.4%	3.4%	4.2%[46.1 µM]	0.3%	-86.2*
CCOC(=O)c1c(C)[nH]c(CCC(=O)Nc2cc(Cl)ccc2OC)c1C	?	0.6%	.	.	?	.
COc1ccc(N2CCN(C3(c4ccccc4)C(=O)c4ccccc4C3=O)CC2)cc1	?	18.4%	.	.	-17.4%	.
C=CC[C@@H]1C=C[C@H](O/N=C(\C)CCN2CCCc3nc(C)c(C)cc32)[C@H](CO)O1	2.8%[11.6 µM]	5.8%[11.6 µM]	.	.	3.3%[11.5 µM]	.
COc1cccc(C(=O)Nc2ccc(C(=O)OCc3cc(=O)n4nc(C5CC5)sc4n3)cc2)c1	0.1%	-2.5%	.	.	5.9%	.
CC(=O)c1ccc(NC(=O)C(C)OC(=O)c2ccc(NS(=O)(=O)c3ccc(F)c(F)c3)cc2)cc1 (stereo unspecified)	?	?	1.8%	-33.6%	-5.6%	-100.2*
COc1ccc(-c2ccc3c(N)c(C(=O)Nc4cccc(C)c4)sc3n2)cc1	?	1.5%	.	.	-22.0%	.
Oc1ccc(/C=N/Nc2nc(-c3ccc(Cl)cc3)cc(C(F)(F)F)n2)cc1	25.1µM*[quencher]	?	-0.8%	-48.9%	17.8µM*	?
SMILES	Tau fluor cs	Tau FP inhib	JMJD2E inh	NPSR antagonist	Tau fibril ThT	PNC inhibitor
COc1cc(OC)c(NC(=O)Cn2cnc3nc4c(cc3c2=O)CCCC4)cc1Cl	-9.7%	2.1%	.	.	-0.2%	.
COc1ccc(N(C(=O)c2cccc(C)c2)S(=O)(=O)c2ccc(C)cc2)cc1	-19.6%	0.2%	.	.	-8.3%	.
O=C(CN1CCOCC1)N/N=C/c1cc2ccccc2nc1Cl	-5.9%	-8.9%	-22.8%	-0.7%[46.1 µM]	-16.8%	?
COc1cc(/C=C(\C#N)c2nc3ccccc3[nH]2)cc(OC)c1O	?	?	9.0%	-30.6%	7.08µM*	.
CCn1c(SCC(=O)C(C)(C)C)nnc1-c1cnccn1	2.1%	-0.5%	-8.6%	-6.5%[46.1 µM]	0.1%	-100.0*
Clc1ccc(-c2noc3ncnc(NCCCN4CCN(c5ccccc5)CC4)c23)cc1	-29.3%	-8.3%	.	.	-13.7%	.
COc1ccccc1/C=C/C1=NC(=C\C=C/c2ccccc2)/C(=O)O1	-9.6%	-7.4%	0.4%	-6.4%	11.2µM*	20.3
CN(Cc1ccccc1)S(=O)(=O)c1cc(Br)cc2c1N(C(=O)C1CC1)CC2	-24.9%	-2.0%	.	.	-6.1%	.
Cc1ccccc1Cc1c(C)nc2c(C(=O)NCc3ccc4c(c3)OCO4)cnn2c1C	-7.3%	3.2%	?	?	-15.7%	?
CCC1(C)Cc2c(C#N)c(N)sc(=S)c2CO1 (stereo unspecified)	-16.1%	?	?	2.6%[46.1 µM]	25.1µM*	1.3
Cc1cccc(-n2c(-c3ccccc3)cn3c4c(=O)[nH]c(=O)n(C)c4nc23)c1	-11.3%	-12.0%	.	.	-8.0%	.
Cc1ccc(/C=C2\SC(=S)N(/N=C/c3cc([N+](=O)[O-])ccc3O)C2=O)o1	?	?	5.4%	-41.2%	17.8µM*	.
Cc1ccc(C(=O)c2no[n+]([O-])c2C(=O)c2ccc(C)cc2)cc1	-28.6%	?	-15.6%	-17.0%	14.1µM*	12.4
O=C(/C=C/c1ccc(O)c(O)c1)O[C@H]1C[C@@](O)(C(=O)O)CC(O)C1O (stereo partly specified)	-11.9%	-8.0%	15.8µM*	.	-12.6%	.
Cc1cccn2c(=O)c3cc(C(=O)NCCCN4CCOCC4)n(C)c3nc12	3.7%	-5.4%	-5.9%	-7.8%[46.1 µM]	5.5%	-95.0*
CCOC(=O)c1cc(NC(=O)Nc2ccccn2)c(C)nc1C	-8.4%	-0.6%	5.7%	15.8%	?	.
COc1cc(/C=C(\C#N)C(=O)c2c[nH]c3ccccc23)cc(OC)c1O	-8.0%	8.7%	-11.6%	-34.2%	15.8µM*	.
Cc1[nH]nc(Nc2ccc(C(C)C)cc2)c1[N+](=O)[O-]	?	-0.9%	10.0%	-12.2%	12.6µM*	.
CCN1C(=O)c2ccccc2S(=O)c2ccc(C(=O)NCc3ccc(Cl)cc3)cc21 (stereo unspecified)	-17.4%	0.7%	.	.	-13.5%	.
CCOc1ccc(C2Nc3cccc4cccc(c34)N2)cc1OC	?	?	?	-13.2%[46.1 µM]	3.55µM*	21.0
Oc1ccc(-c2nc(-c3ccccc3)c(-c3ccc(Br)cc3)[nH]2)cc1	8.91µM*[quencher]	?	.	.	28.2µM*	.
Cc1cc(C)c(S(=O)(=O)Nc2cc(SCC(=O)O)c(O)c3ccccc23)cc1C	?	25.1µM*	28.2µM*	-19.1%	12.6µM*	?
O=C(N/N=C/C=C/c1ccccc1[N+](=O)[O-])c1cc(-c2cccnc2)nc2ccccc12	?	8.4%	-10.7%	-2.8%	-15.0%	-83.5*
